Experimental findings from publication PMC7819943, “Rice protein-binding microarrays: a tool to detect cis-acting elements near promoter regions in rice” are described below.

The full ranking holds about 68,000 sequences; the median of “fluorescence intensity (a.u.)” is about 9,100, and the highest 2% start at about 16,000. What follows is part of a selection rich in the highest values, with near analogues and random picks from the rest.

The target of this test is OsWRKY34 (Oryza sativa, UniProt Q0JBA9 1-250). Put plainly: protein-binding microarray (RPBM); PBS, 2% BSA, 51.3 ng/ul salmon testes DNA, 50 uM zinc acetate, 200 nM TF, 25 C, 1 h; high values mean tight binding. The settings on record: protein: recombinant; tags: N-terminal polyhistidine and DsRed monomer fusion (pET32a); label: CyDye5-dUTP incorporated in the synthesized complementary strand; 3' TTTTT single-stranded linker to array surface; dsDNA, one strand shown. Put shortly: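 Polyhistidine-tagged DsRed fusions of transcription factors, joined at the N-terminus, were expressed in E. coli BL21-CodonPlus and isolated on Ni–NTA. They were incubated at 200 nM for 1 h at 25 °C on a custom Agilent array, double-stranded and BSA-blocked, in PBS with 2% BSA, salmon testes DNA and 50 µM zinc acetate. The binding signal is per-feature fluorescence intensity (arbitrary units) read on an Axon 4000B scanner after washing.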
Sequence of OsWRKY34 (Q0JBA9 entry or part of it): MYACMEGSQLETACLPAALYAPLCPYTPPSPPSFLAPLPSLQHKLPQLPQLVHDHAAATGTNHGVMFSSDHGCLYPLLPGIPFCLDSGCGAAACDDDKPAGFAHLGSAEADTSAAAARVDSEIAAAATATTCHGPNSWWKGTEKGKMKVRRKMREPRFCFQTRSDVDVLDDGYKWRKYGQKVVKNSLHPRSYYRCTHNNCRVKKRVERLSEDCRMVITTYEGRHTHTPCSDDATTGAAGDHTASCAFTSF
Turning to “GCTTCCTTGTCCGATTTGGTGGTTGATTCGTGTTTTTGCTCGGAGTCACCTAGTGCAG”, the binding signal was 9300 fluorescence intensity (a.u.).
The result for “TTCTTTGGATTTGATTGGTGCCGCCTTTTTTCGCTATTGACGGAGTCACCTAGTGCAG” reads 15600 fluorescence intensity (a.u.).
The result for “AGAGGTGGAAGGGGATGGGGAGAAAAAAAAGGAGAGGGGACGGAGTCACCTAGTGCAG” reads 8410 fluorescence intensity (a.u.); that for “ATGTAGGGGTTCCTGCTGCTGCTGTTCTGCCCATTCAACACGGAGTCACCTAGTGCAG”, 8880 fluorescence intensity (a.u.); that for “GACCCCTCCGACCGCTACGCCAACCACAACACCGTCTTCTCGGAGTCACCTAGTGCAG”, 9430 fluorescence intensity (a.u.).
To “GCTCGGCGGCGCCGCGGCGGCGGTGGCGGAGGCGGGGATGCGGAGTCACCTAGTGCAG” belongs 8910 fluorescence intensity (a.u.); to “TTGGTTCGGTTTTTTCTGCCCGCGTCGGTTTTTGTCTCACCGGAGTCACCTAGTGCAG”, 20100 fluorescence intensity (a.u.).
As for “CACACCATTTCCTTTTTCTTTAGAAAATATCACACTATCACGGAGTCACCTAGTGCAG”, the binding signal was 9060 fluorescence intensity (a.u.).
Consider “CTCTGTAATATATCATTATGACTGCTAATTCGTCTATTTTCGGAGTCACCTAGTGCAG”, for which the binding signal was 8080 fluorescence intensity (a.u.).
“GTCCTTTACACTGATCCTGCACATCGCTCACTGTTTTCTTCGGAGTCACCTAGTGCAG”: the binding signal was 16800 fluorescence intensity (a.u.).
The result for “ATCTTTTTGTTGTCTTTGAATTCAGTCTGTTTTTCTCATTCGGAGTCACCTAGTGCAG” reads 17900 fluorescence intensity (a.u.).
As for “AATTTCTGCTGCCATTTTCTATGTTCTTTAGTCTAAGTTTCGGAGTCACCTAGTGCAG”, the binding signal is 14700 fluorescence intensity (a.u.).
On to “AAGACGAACGGTCAAATATGTGCTAAAAAGTCAACGGTGTCGGAGTCACCTAGTGCAG”, for which the binding signal was 9990 fluorescence intensity (a.u.).
In the case of “ATGACGCCGTTGACTTTTTGTCCAACGACCATTCATTTTACGGAGTCACCTAGTGCAG”, the binding signal is 31300 fluorescence intensity (a.u.).
To “GCGGAGGTGGTGGTGGCCTTGGAGGAGGTGGCGGCGGAGGCGGAGTCACCTAGTGCAG” belongs 14300 fluorescence intensity (a.u.).
With “AGTTTCAGTAGCCTCGCCGATCGACTTGCCACACCGCCGTCGGAGTCACCTAGTGCAG”, the binding signal was 9260 fluorescence intensity (a.u.).
The result for “ATTTTATCACCCTGCTTAGAGTTTCGCCCGGAGCCATGAACGGAGTCACCTAGTGCAG” reads 10700 fluorescence intensity (a.u.); that for “CCTTAACACTTAATCCATGTGATGCATCTGTCATGCAACTCGGAGTCACCTAGTGCAG”, 8250 fluorescence intensity (a.u.); that for “CTGCTAGCCCGGTTAATCTACCAAAACCCGTCTTGATTTACGGAGTCACCTAGTGCAG”, 9070 fluorescence intensity (a.u.).
As for “ATCCGATCTCTCTTCTCATTCTCTTCTCTTGGTTTGGGGTCGGAGTCACCTAGTGCAG”, the binding signal is 8220 fluorescence intensity (a.u.).
“ATCTCTTTCATCCGATTACTGTGTTTTTTCTGTGGTCCAACGGAGTCACCTAGTGCAG”: the binding signal was 8410 fluorescence intensity (a.u.).
The result for “TGAGGTTTTGGGTTCTTGGGCACTTCTTGTTCTAGCCAAGCGGAGTCACCTAGTGCAG” reads 9900 fluorescence intensity (a.u.); that for “TTAGGGGCGGTGGGTGGTTTTCGGCTGGGAAATCGCGGATCGGAGTCACCTAGTGCAG”, 11500 fluorescence intensity (a.u.); that for “TGTGTCATCTTGTCTATGGTAGTTCAGCAATCCTCTGCTTCGGAGTCACCTAGTGCAG”, 8890 fluorescence intensity (a.u.).
Consider “GCGGAATGGGCGGCGGTGGAGGTGGCGGGTTTGGAGGCGGCGGAGTCACCTAGTGCAG”, for which the binding signal was 16700 fluorescence intensity (a.u.).
To “CTCGGCCAAAAAGAGATATCCCTTTCGCGCTCATCTTATCCGGAGTCACCTAGTGCAG” belongs 9980 fluorescence intensity (a.u.); to “GGGTGCTGGGGCTTTGGCTGCCTTGACTTGGATTGCCTTCCGGAGTCACCTAGTGCAG”, 8640 fluorescence intensity (a.u.).
With “CGTCTTTTCTCCTTGTCTTGCTAGCCATATCAACGGAAGGCGGAGTCACCTAGTGCAG”, the binding signal was 8080 fluorescence intensity (a.u.).
For the sequence “TGACTCTATTTTTTCCTTCGGTCTGCTGTCTGCACTCTGGCGGAGTCACCTAGTGCAG”, the binding signal is 11300 fluorescence intensity (a.u.).
The result for “GTGTTGTGTTCATCTCCTTCGTTTACTTCTCTTCTCCTCTCGGAGTCACCTAGTGCAG” reads 11500 fluorescence intensity (a.u.); that for “GAGGGAGTATTATCTTCTGAACATATGTTTGACCATTGGACGGAGTCACCTAGTGCAG”, 8940 fluorescence intensity (a.u.).
In the case of “CCCCACATTTTCTTTCACCTTCTCTTCCATTCCACCTCTCCGGAGTCACCTAGTGCAG”, the binding signal is 10100 fluorescence intensity (a.u.).
Turning to “GTATCGCCAAGGAGGAGAGGGGAGAGGGGTGGAAGAGGAACGGAGTCACCTAGTGCAG”, the binding signal is 11900 fluorescence intensity (a.u.).
To “TTTTCTTTTTTCCCGCACTTTCTTTTCTTCCCGGAGATGTCGGAGTCACCTAGTGCAG” belongs 8400 fluorescence intensity (a.u.).
For “TAGATTCTCTTTCTATTTTCTTTCCACTTAGCTTAGATATCGGAGTCACCTAGTGCAG”, the binding signal is 9100 fluorescence intensity (a.u.).
Consider “TTGCAGCTGTCCTCTCTACCTTAACCCTTTGACCAGTGCTCGGAGTCACCTAGTGCAG”, for which the binding signal is 9130 fluorescence intensity (a.u.).
To “TTCCTTTTTCTATTTTTGGAATTTATTTTAATTTTTATTTCGGAGTCACCTAGTGCAG” belongs 8910 fluorescence intensity (a.u.); to “CGTTCTCTCTCTCCTAGAACCACAGTTCAACCACTGTTTCCGGAGTCACCTAGTGCAG”, 8580 fluorescence intensity (a.u.).
The result for “CATCTTACCTTACGTCCACCGCATCTCATCCTTTGCTGTTCGGAGTCACCTAGTGCAG” reads 12200 fluorescence intensity (a.u.); that for “TTTTTTTTCTTTCTGTTCTGTTTCTGTTGAGAAACAAAGACGGAGTCACCTAGTGCAG”, 8450 fluorescence intensity (a.u.); that for “ATGTTTTTTTTTGGGTCGCTTTCTTTGTGTGTGTATATATCGGAGTCACCTAGTGCAG”, 16400 fluorescence intensity (a.u.).
Take “GAGTGTATTTCATCTCAAGTTAGCATGCGAGTTTTTTTTACGGAGTCACCTAGTGCAG”: the binding signal was 8210 fluorescence intensity (a.u.).
